This is an account of results in PubChem BioAssay.

The source made the active and inactive calls. Unless noted, how the calls were made is not given here.

Assay [1] can be described thus: resazurin metabolic signal in HepG2 cells – cell-based, resazurin fluorescence, 24 h, PK04 Diversity Set, profiling panel (AID 1172). Further: test concentration not given here. Conditions: HepG2 viability, higher = more signal.
Assay [2] in a line: budding yeast growth changes without added modifier – OD600, strain BY4716, 24 h, basal condition, primary screen (AID 1173). Conditions: S. cerevisiae BY4716 growth, OD600, 24 h; higher = more signal, called active from +8 up or from −8 down.
Assay [3] is described as follows: viability profiling in MM1S myeloma cells – cell-based, resazurin fluorescence, basal, 24 h, PK04 Diversity Set, profiling panel (AID 1174).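 Further: MM1S multiple myeloma cell line; test concentration not given here.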 As to conditions: higher = more signal, called active from +8 up or from −8 down. (Alamar Blue is a resazurin reagent that responds to reducing activity.)
The target in assay [4] is Dihydroorotate dehydrogenase (quinone), mitochondrial (Plasmodium falciparum (isolate 3D7)) (UniProt Q08210). In words: inhibition of P. falciparum DHODH – biochemical, C-terminal His tag, absorbance 600 nm, primary screen (AID 1175).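 Further: recombinant parasite enzyme with a five histidine tag at its C terminus; test concentration not given here.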 As to conditions: PfDHODH enzyme, DCIP absorbance 600 nm; higher = more signal, called active from +8 up or from −8 down.
Sequence of Dihydroorotate dehydrogenase (quinone), mitochondrial (Plasmodium falciparum (isolate 3D7)) (Q08210 whole entry, looked up): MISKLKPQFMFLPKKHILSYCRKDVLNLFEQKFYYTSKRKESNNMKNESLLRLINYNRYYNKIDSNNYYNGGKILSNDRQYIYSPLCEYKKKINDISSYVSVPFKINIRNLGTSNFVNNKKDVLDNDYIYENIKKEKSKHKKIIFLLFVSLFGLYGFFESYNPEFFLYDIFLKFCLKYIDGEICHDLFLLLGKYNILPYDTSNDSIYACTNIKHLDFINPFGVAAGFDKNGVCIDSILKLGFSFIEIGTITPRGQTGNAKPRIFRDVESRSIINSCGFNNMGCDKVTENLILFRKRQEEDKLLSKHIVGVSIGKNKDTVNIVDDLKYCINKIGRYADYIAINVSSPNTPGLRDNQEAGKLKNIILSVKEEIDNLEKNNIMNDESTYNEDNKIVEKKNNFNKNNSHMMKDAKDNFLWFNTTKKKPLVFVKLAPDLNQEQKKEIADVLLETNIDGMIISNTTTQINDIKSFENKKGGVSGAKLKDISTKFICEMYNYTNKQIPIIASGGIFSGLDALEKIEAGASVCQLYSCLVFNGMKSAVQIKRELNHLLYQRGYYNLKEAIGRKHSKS
Assay [5] is described as follows: inhibition of PAO1 biofilm formation – strain PAO1, LB-PBS medium, absorbance 600 nm, primary screen (AID 1176). Further: test concentration not given here. As to conditions: P. aeruginosa PAO1 growth/biofilm, A600, 12 h; higher = more signal.
Assay [6] in a line: growth modulation of vineyard yeast isolate – strain RM11-1a, OD600, basal, 24 h, primary screen (AID 1177).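 Further: cultures grown under basal conditions with no added stressor; test concentration not given here.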 Conditions: S. cerevisiae RM11-1a growth, OD600, 24 h; higher = more signal, called active from +8 up or from −8 down.
Assay [7] in a line: growth of efflux-deficient E. coli DRC39 – strain DRC39, OD650, 24 h, E. coli filamentation inducers, primary screen (AID 1178).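 Further: growth measured as culture turbidity by optical density at 650 nm; test concentration not given here.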 As to conditions: E. coli DRC39 acrAB, higher = more signal, called active from +8 up or from −8 down.
Assay [8] is described as follows: growth of efflux-deficient E. coli DRC39 – strain DRC39, OD650, 48 h, E. coli filamentation inducers, primary screen (AID 1179).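 Further: screen aims at cell division blockers that make cells filament.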 As to conditions: E. coli DRC39 delta-acrAB growth, higher = more signal, called active from +8 up or from −8 down.
A short description of assay [9]: viability profiling in RPMI8226 myeloma cells – cell-based, resazurin fluorescence, basal, 24 h, PK04 Diversity Set, profiling panel (AID 1180).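 Further: RPMI8826 multiple myeloma cell line at 5000 cells per well; test concentration not given here.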 As to conditions: higher = more signal.
The target of assay [10] is E3 ubiquitin-protein ligase XIAP (Homo sapiens) (UniProt P98170). Briefly: small molecules binding XIAP protein – biophysical, small-molecule microarray, fluorescence 635 nm, primary screen (AID 1181).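 Further: score merges 667 nm emission and signal to noise over triplicate slides.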 As to conditions: higher = more signal.
Sequence of E3 ubiquitin-protein ligase XIAP (Homo sapiens) (P98170 whole entry, looked up): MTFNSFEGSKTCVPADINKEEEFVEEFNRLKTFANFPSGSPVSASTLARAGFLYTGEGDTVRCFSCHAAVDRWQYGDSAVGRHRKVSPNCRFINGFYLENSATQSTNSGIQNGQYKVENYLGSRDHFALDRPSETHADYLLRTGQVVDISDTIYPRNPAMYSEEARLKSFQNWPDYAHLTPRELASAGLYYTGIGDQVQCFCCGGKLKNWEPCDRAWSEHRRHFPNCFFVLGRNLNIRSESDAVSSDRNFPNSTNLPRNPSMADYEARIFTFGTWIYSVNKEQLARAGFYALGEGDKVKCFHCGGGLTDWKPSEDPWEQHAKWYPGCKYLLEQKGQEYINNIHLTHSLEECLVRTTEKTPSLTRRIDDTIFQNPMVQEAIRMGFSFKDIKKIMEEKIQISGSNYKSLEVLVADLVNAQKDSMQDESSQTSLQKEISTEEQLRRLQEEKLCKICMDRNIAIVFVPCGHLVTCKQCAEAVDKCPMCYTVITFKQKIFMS

Consider `COc1ccc(C(O)C2C=CC3C(=O)N(C)C(=O)C3N2Nc2ccccc2)cc1` (stereo not given), for which the z-score is -1.73 in [1]; -3.09 (inactive) in [2]; -0.956 (inactive) in assay [3]; 1.33 (inactive) in assay [5]; -0.119 (inactive) in [6]; -0.386 (inactive) in assay [7]. Moreover, the z-score in assay [8] was -0.605 (inactive); in [9] it was -1.08. Further, the composite z-score in assay [4] was -0.685 (inactive); in [10], 0.032.

With `CCCCCCCCCCC(O)C1C=CC2C(=O)N(C)C(=O)C2N1Nc1ccccc1` (stereo not given), the z-score in [1] was -1.83; in [2], 0.27 (inactive); in [3] it was -1.49 (inactive); in assay [5] it was 1.58 (inactive); in [6], 1.35 (inactive); in assay [7] it was -0.483 (inactive). Moreover, the z-score in [8] is -0.54 (inactive); in assay [9], -1.33. Also, the composite z-score in [4] was -0.205 (inactive); in assay [10], 0.192.

Consider `CC(CO)N1C(=O)[C@@H]2[C@H]3C(=O)OCC=C[C@H]3OC23C=CCN(c2ccc4ccccc4c2)C(=O)[C@@H]13` (stereo not given in full), for which the z-score in assay [1] is 0.984; in assay [2] it was -0.0392 (inactive); in [3] it was 0.224 (inactive); in assay [5] it was -0.0432 (inactive); in [6], -0.405 (inactive); in [7], -0.398 (inactive). The z-score in assay [8] is -0.534 (inactive); in assay [9], 0.492. The composite z-score in assay [4] was 0.0007 (inactive); in [10] it was -0.138.

With `C=CCN1C(=O)[C@]2(O[C@H](CCO)[C@@H]([Si](C)(C)c3ccc(OC)cc3)[C@@H]2C)c2cc(N3C(=O)c4ccccc4Oc4ccccc43)ccc21`, the z-score is -5.91 in assay [1]; 0.84 (inactive) in assay [2]; -8.74 (active) in assay [3]; 0.106 (inactive) in assay [5]; 4.06 (inactive) in [6]; 0.229 (inactive) in assay [7]. Also, the z-score in [8] was -0.757 (inactive); in [9] it was -6.28. Also, the values for the composite z-score in [4] and in [10] were 1.11 (inactive) and -0.138, respectively.

As to `C=CCOC(=O)[C@H]1[C@@H]2C(=O)O[C@@H](c3ccccc3)[C@@H](c3ccccc3)N2[C@@H](c2ccc(OCCOC(=O)[C@H]3C[C@H]4C(=O)NCC(=O)N4[C@H]3c3ccc(O)cc3)cc2)[C@]12C(=O)Nc1ccccc12`, the z-score was -0.0886 in assay [1]; 1.1 (inactive) in assay [2]; 1.02 (inactive) in assay [3]; 0.916 (inactive) in [5]; 2.99 (inactive) in assay [6]; 0.504 (inactive) in assay [7]. Also, the z-score in assay [8] is -0.0754 (inactive); in [9] it was 1.72. Further, the composite z-score in assay [4] was 0.814 (inactive); in assay [10] it was -0.202.

As to `C=CCOC(=O)[C@@H]1[C@H]2C(=O)O[C@H](c3ccccc3)[C@H](c3ccccc3)N2[C@H](c2ccc(OCCOC(=O)[C@@H]3C[C@@H]4C(=O)N[C@@H](CC(C)C)C(=O)N4[C@@H]3c3ccc(O)cc3)cc2)[C@@]12C(=O)Nc1ccc(I)cc12`, the z-score in [1] is 0.438; in assay [2] it was 0.893 (inactive); in assay [3] it was 0.246 (inactive); in [5], 0.848 (inactive); in [6], 1.75 (inactive); in assay [7], 0.703 (inactive). The z-score is -0.215 (inactive) in assay [8] and 0.676 in assay [9]. Also, the composite z-score in assay [4] is -1.42 (inactive); in assay [10] it was 0.155.

Regarding `CCOC(=O)C[C@H]1[C@H](OC(=O)c2cc3ccccc3oc2=O)[C@@H](NC(=O)Cc2ccc(OC)cc2)c2cc(OCCCO)ccc2N1C(=O)Cc1ccc(OC)cc1`, the z-score in [1] was 1.04; in [2] it was -3.03 (inactive); in assay [3], 1.26 (inactive); in assay [5] it was -0.234 (inactive); in assay [6] it was -1.01 (inactive); in assay [7], 1.76 (inactive). Besides, the results for the z-score in assay [8] and in [9] were 0.248 (inactive) and 0.918, respectively. In addition, the composite z-score in assay [4] was -0.317 (inactive); in [10], 0.177.

For `C=CCNC(=O)[C@@H]1[C@H]2C(=O)O[C@H](c3ccccc3)[C@H](c3ccccc3)N2[C@H](c2ccc(OCCO)cc2)[C@@]12C(=O)Nc1ccc(C#CCNC(N)=O)cc12`, the z-score in assay [1] was -0.0448; in [2] it was 1.23 (inactive); in assay [3] it was -0.286 (inactive); in assay [5], 1.18 (inactive); in assay [6] it was 1.06 (inactive); in [7], 0.0047 (inactive). In addition, the z-score in [8] was -0.568 (inactive); in [9], 0.671. Also, the composite z-score was -0.157 (inactive) in assay [4] and 0.129 in assay [10].

Consider `C[C@]1(C(=O)O)c2ccccc2C(=O)N(Cc2cc(C(F)(F)F)cc(C(F)(F)F)c2)[C@H]1c1ccc(CO)cc1`, for which the z-score in [1] is 0.341; in assay [2], 0.0491 (inactive); in assay [3] it was 0.385 (inactive); in assay [5], -0.0528 (inactive); in assay [6] it was -0.161 (inactive); in [7] it was -0.124 (inactive). The z-score in [8] was -0.515 (inactive); in assay [9], 0.306. Besides, the results for the composite z-score in [4] and in assay [10] were -0.979 (inactive) and -0.173, respectively.

`C=C(/C=C\CNS(=O)(=O)c1ccc(C)cc1)[C@H](O)[C@H]1CCCN1S(=O)(=O)c1ccccc1[N+](=O)[O-]`: the z-score in [1] was -0.527; in assay [2], 0.487 (inactive); in [3], -0.943 (inactive); in assay [5], 1.21 (inactive); in assay [6], 2.53 (inactive); in assay [7], 1.12 (inactive). The z-score is -0.23 (inactive) in assay [8] and -0.851 in [9]. Further, the composite z-score in [4] was 1.57 (inactive); in assay [10] it was -0.0448.

With `CCOC(=O)C[C@H]1[C@H](OC(=O)c2ccc(-c3ccccc3)cc2)[C@@H](NC(=O)C2CCCCC2)c2cc(OCCCO)ccc2N1C(=O)Cc1ccc(OC)cc1`, the z-score in [1] was -0.0995; in assay [2], 0.857 (inactive); in assay [3], -0.456 (inactive); in assay [5], 0.55 (inactive); in assay [6] it was -0.442 (inactive); in assay [7] it was 0.0009 (inactive). The results for the z-score in assay [8] and in [9] were 0.0016 (inactive) and -0.131, respectively. The composite z-score in assay [4] is -0.175 (inactive); in assay [10] it was -0.144.
